# From paper PMC8384837, “Expanding the binding specificity for RNA recognition by a PUF domain”
# Numbering of substitutions follows the chain as printed.
# What was measured:
# Assay in all cases: yeast three-hybrid, YBZ-1, SC-Leu-His + 0.5 mM 3-AT, 4 days
# Conditions in all cases: tags: N-Gal4 AD-HA kept; label: inside an RPR1-promoter hybrid RNA with tandem MS2 sites; ssRNA
# [1] = molecular target: PUM1 PUF domain R3-EWC (Homo sapiens, UniProt Q14671 828-1176, C935E;R936W;Q939C)
# Outline: (§1)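 Pumilio-1 PUF domain libraries, randomized at the three base-contacting residues of each repeat, were co-expressed with matching RNA elements from a centromeric plasmid in strain YBZ-1, which carries a LexA–MS2 coat fusion and a HIS3 reporter. Transformants grew for four days on SC-Leu (input) or on SC-Leu-His + 0.5 mM 3-AT (selection), and the repeat regions were PCR-amplified and Illumina-sequenced. The interaction score is the log change in variant frequency from input to selection. That logarithm is base 2, with a pseudocount of 1 where a variant was absent.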
# [2] = molecular target: PUM1 PUF domain R7-LNR (Homo sapiens, UniProt Q14671 828-1176, S1079L;E1083R)
# Outline: as §1
# [3] = molecular target: T1, PUM1 PUF domain R6-GFG (Homo sapiens, UniProt Q14671 828-1176, N1043G;Y1044F;Q1047G)
# T1 sequence: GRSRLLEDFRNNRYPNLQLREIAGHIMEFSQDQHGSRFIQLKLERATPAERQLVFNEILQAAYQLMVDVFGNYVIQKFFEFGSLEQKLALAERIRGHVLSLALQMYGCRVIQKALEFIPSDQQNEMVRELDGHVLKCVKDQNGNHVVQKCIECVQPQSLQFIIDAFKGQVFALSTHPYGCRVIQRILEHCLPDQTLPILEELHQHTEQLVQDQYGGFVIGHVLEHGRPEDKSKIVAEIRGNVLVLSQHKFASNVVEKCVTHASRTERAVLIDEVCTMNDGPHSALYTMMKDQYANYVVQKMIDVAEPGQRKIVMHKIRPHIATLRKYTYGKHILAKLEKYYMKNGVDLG
# Outline: as §1
# [4] = molecular target: PUM1 PUF domain R1-KHR (Homo sapiens, UniProt Q14671 828-1176, S863K;R864H;Q867R)
# Outline: as §1
# [5] = molecular target: PUM1 PUF domain R1-VYR (Homo sapiens, UniProt Q14671 828-1176, S863V;R864Y;Q867R)
# Outline: as §1
# [6] = molecular target: PUM1 PUF domain R8-KHG (Homo sapiens, UniProt Q14671 828-1176, N1122K;Y1123H;Q1126G)
# Outline: as §1
# [7] = molecular target: PUM1 PUF domain R2-NRD (Homo sapiens, UniProt Q14671 828-1176, Y900R;Q903D)
# Outline: as §1
# [8] = molecular target: T2, PUM1 PUF domain R6-SRE (Homo sapiens, UniProt Q14671 828-1176, N1043S;Y1044R;Q1047E)
# T2 sequence: T1 sequence with G216S, F217R, G220E
# Outline: as §1
sequence,measurement,setting,value
GGCUAGAACUAGUGGAUCCCCCGGCGCCCGGCGGCUCGAGCCCGGGUAAGUGUAACUAGUCUGCAUGCCGCCGGGCGCCAUGCCUGCAGGUCGACUCUAGAAAACAUG,binding signal,[1],4.45 log2 enrichment (interaction score)
GGCUAGAACUAGUGGAUCCCCCGGCGCCCGGCGGCUCGAGCCCGGGUAAGUCUAAAUAGUCUGCAUGCCGCCGGGCGCCAUGCCUGCAGGUCGACUCUAGAAAACAUG,binding signal,[2],3.62 log2 enrichment (interaction score)
GGCUAGAACUAGUGGAUCCCCCGGCGCCCGGCGGCUCGAGCCCGGGUAAGUGUAAAUAGUCUGCAUGCCGCCGGGCGCCAUGCCUGCAGGUCGACUCUAGAAAACAUG,binding signal,[3],3.55 log2 enrichment (interaction score)
GGCUAGAACUAGUGGAUCCCCCGGCGCCCGGCGGCUCGAGCCCGGGUAAGUGUAAAUUGUCUGCAUGCCGCCGGGCGCCAUGCCUGCAGGUCGACUCUAGAAAACAUG,binding signal,[4],2.59 log2 enrichment (interaction score)
GGCUAGAACUAGUGGAUCCCCCGGCGCCCGGCGGCUCGAGCCCGGGUAAGUGUAAAUCGUCUGCAUGCCGCCGGGCGCCAUGCCUGCAGGUCGACUCUAGAAAACAUG,binding signal,[4],5.17 log2 enrichment (interaction score)
same,binding signal,[5],2.62 log2 enrichment (interaction score)
GGCUAGAACUAGUGGAUCCCCCGGCGCCCGGCGGCUCGAGCCCGGGUAAGGGUAAAUAGUCUGCAUGCCGCCGGGCGCCAUGCCUGCAGGUCGACUCUAGAAAACAUG,binding signal,[6],3.34 log2 enrichment (interaction score)
GGCUAGAACUAGUGGAUCCCCCGGCGCCCGGCGGCUCGAGCCCGGGUAAGCGUAAAUAGUCUGCAUGCCGCCGGGCGCCAUGCCUGCAGGUCGACUCUAGAAAACAUG,binding signal,[6],5.27 log2 enrichment (interaction score)
GGCUAGAACUAGUGGAUCCCCCGGCGCCCGGCGGCUCGAGCCCGGGUAAGUGUAAAAAGUCUGCAUGCCGCCGGGCGCCAUGCCUGCAGGUCGACUCUAGAAAACAUG,binding signal,[7],3.12 log2 enrichment (interaction score)
GGCUAGAACUAGUGGAUCCCCCGGCGCCCGGCGGCUCGAGCCCGGGUAAGUGGAAAUAGUCUGCAUGCCGCCGGGCGCCAUGCCUGCAGGUCGACUCUAGAAAACAUG,binding signal,[8],5.64 log2 enrichment (interaction score)
